According to PubChem BioAssay (NCI):
This is part of a sample that, as a whole, favours compounds with a hit. Of some 83,000 tested, about 20% had one in any assay.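 In brief: 96-well plates, 48 h treatment, single concentration, percent growth endpoint.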 Values without a mark were called inactive. The source made the active and inactive calls. How the source made its calls: active means growth percent below 10; inactive means the rest.

System: HL-60(TB) leukemia
Experiment: NCI-60 one-dose screen, 48 h (100 = growth as untreated, 0 = no growth, -100 = all killed)
Conditions: 10 µM unless noted

Row | Structure (SMILES) | growth
1 | COc1cc(C2C3=C(COC3=O)N(CCO)c3cc4c(cc32)OCO4)cc(OC)c1O (stereo not drawn) | 4.08% (active)
2 | OC(CBr)CCBr (stereo not drawn) | 103%
3 | FC(F)(F)Oc1cccc(-c2cnc3ccc(-c4ccncc4)nn23)c1 | -19.3% (active)
